Source: PubChem
Hits are enriched below; roughly 4% of the tested compounds scored in any of these assays.
KKLEB tox: counter-screen for CF NF-kB inhibitors: cytotoxicity; AID 602141; actives 0.36% (n = 360,000); KKLEB CF airway cells viability, ATPlite luminescence, overnight; stronger effect = lower value; cells stimulated with P. aeruginosa culture filtrate; activity change (cytotoxicity), % at 5 µM;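 active means corrected activity change at or below -50% at 5 µM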
TWEAK Fn14 block: TWEAK-Fn14 signaling inhibition; TWEAK-stimulated Fn14 reporter cells, luciferase luminescence, 8 h; inhibition, % at 10 µM; actives 2% (n = 360,000); AID 1159606; in the data active means inhibition above about 50%
CF NFkB inh: cystic fibrosis NF-kB activation inhibition; actives 0.86% (n = 360,000); KKLEB NF-kB-GFP reporter, PAF-induced, GFP fluorescence overnight; inhibition, % at 5 µM;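 active means at least 50% inhibition at 5 µM, scaled per plate between neutral and stimulator controls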;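 further: PAF is a Pseudomonas aeruginosa culture filtrate used as stimulus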
TROY NFkB inh: TROY signaling inhibition; Q293 LMP1-TROYcd NF-kB luciferase reporter, 4 h; inhibition, % at 10 µM; actives 0.98% (n = 360,000); AID 1347056;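 active means compounds whose plate-normalised and pattern-corrected inhibition of the luciferase reporter signal at the single screening dose is 50% or more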
HIF-2a block: inhibitors of HIF-2a. 786-0 RCC cells HIF-2a reporter, luciferase luminescence, overnight. actives 0.72% (n = 360,000). inhibition, % at 18.8 µM;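 active means inhibition of the luminescence signal of 40% or more relative to plate controls, in a single-dose primary screen at 18.75 µM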
Peg3 promoter: inhibitors of Peg3 promoter | HeLa PEG-Prom luciferase reporter, luminescence, overnight | inhibition, % at 20 µM | actives 1.7% (n = 360,000);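 active means inhibition of at least 50% at 20 µM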
Large screens that a line does not name were inactive.

NC(=O)c1cc(NC(=O)COC(=O)CCCN2C(=O)c3cccc4cccc(c34)C2=O)cc(C(N)=O)c1	none
CC(=O)NC(c1ccco1)c1ccc2cccnc2c1O (centres undefined)	none
CCN(CC(O)CON=C1c2ccccc2-c2ccccc21)S(=O)(=O)c1ccc(Cl)cc1 (centres undefined)	TWEAK Fn14 block 63
Cc1ccc(OCC(=O)NNC(=O)Cn2c(=O)cnc3ccccc32)cc1	none
Cc1ccc(-c2nnc(SCC(=O)N/N=C/c3ccc(C)s3)n2-c2ccccc2)cc1	Peg3 promoter 65
Cc1nnc(N/N=C/c2ccc([N+](=O)[O-])cc2)n1N	TROY NFkB inh 55.4
Cc1cc(N2CCN(C)CC2)nc2ccc(NC(=O)CCC(=O)NCCCOC(C)C)cc12	none
COc1ccc(NC(=O)N(C)[C@H]2C[C@H]3c4[nH]c5ccc(-c6ccc(OC)cc6)cc5c4CCN3C[C@H]2[C@H](C)O)cc1	Peg3 promoter 97.6
O=C(O)c1ccc(N/N=C/c2ccc(-c3ccccc3)cc2)cc1	none
CC(=O)Nc1ccc(S(=O)(=O)N2CCN(c3cc(C)nc4ccccc34)CC2)cc1	none
O=C(O)CCC(=O)Nc1ccc(/C=C/C(=O)C2CC2)cc1	none
Cc1nc2cc(NC(=O)N3c4ccccc4CC3C)ccc2n1C (centres undefined)	TWEAK Fn14 block 57
C=CCn1c2ccccc2c2nnc(SCCCn3c(=O)[nH]c4ccccc43)nc21	TWEAK Fn14 block 60, TROY NFkB inh 68, Peg3 promoter 65
O=C(O)CCCCCN1C(=O)/C(=C\c2cn(-c3ccccc3)nc2-c2cccs2)SC1=S	CF NFkB inh 59
CCCCCCCN(c1ccccc1)[C@@H]1C[C@H]2CCCC(=O)N3CC[C@@H](C1)[C@@H]23	Peg3 promoter 87
CC(C)CCNC(=O)C(CC(C)C)N(Cc1ccc2c(c1)OCO2)C(=O)c1snc(C(N)=O)c1N (centres undefined)	none
CC(C)(C)n1nc2c(c1NC(=O)c1ccc(Cl)c([N+](=O)[O-])c1)CS(=O)(=O)C2	TWEAK Fn14 block 54
CCC1(C)Cc2[nH]c(=O)c(C#N)cc2CO1 (centres undefined)	TWEAK Fn14 block 86.3
COc1ccc(C2c3[nH]c4ccccc4c3CCN2Cc2cccn2-c2ncccn2)cc1C (centres undefined)	TWEAK Fn14 block 56, TROY NFkB inh 71
Cc1cc(NC(=O)c2nn(C)c(C)c2[N+](=O)[O-])no1	none
O=C1NCN(c2ccccc2)C12CCN(CCCC(c1ccc(F)cc1)c1ccc(F)cc1)CC2	Peg3 promoter 82
CCOCCCNC(=O)/C=C1\Sc2ccccc2N(Cc2ccccc2F)C1=O	none
O=C(CSc1ccc(Cl)cc1)Nn1cnnc1	none
COC(=O)[C@@H](NC(=O)Nc1ccc2c(c1)OCCO2)C(C)C	none
CC(C)(Sc1ccc(CCN(CCCCC2CCCCC2)C(=O)NC2CCCCC2)cc1)C(=O)O	TROY NFkB inh 51
CCCCn1c(NC(=O)c2ccccc2)nc2ccccc21	none
Fc1cccc(Cl)c1Cn1nnc(-c2ccc3c(c2)OCO3)n1	TWEAK Fn14 block 54
O=S(=O)(NCC(Nc1ccc(Cl)cc1)c1ccccc1)c1ccc(Cl)cc1 (centres undefined)	TWEAK Fn14 block 69, TROY NFkB inh 51
Cc1cc(C)c(S(=O)(=O)N2CCCCC2)cc1N(C)S(=O)(=O)c1ccc(Cl)cc1	Peg3 promoter 98.2
CC1CCCC(NC(=O)CCNC(=O)c2ccc(Cl)cc2)C1C (centres undefined)	none
C=C/C(C)=C/CC1C(=C)CCC2C(C)(C(=O)O)CCCC12C (centres undefined)	none
CCOc1ccccc1C(=O)N1CCC(C(=O)c2ccc(F)cc2)CC1	none
O=C(Nc1ccc(N2CCCC2)c(Cl)c1)c1cccnc1	TWEAK Fn14 block 83 (no result: TROY NFkB inh)
O=C(N/N=C1\CCc2ccccc21)c1ccc(O)cc1	TWEAK Fn14 block 50
COc1c(Cl)cnn(-c2ccc(C)cc2)c1=O	none
CCOC(=O)c1ccc(Oc2nc(N(C)C)nc(N(C)C)n2)cc1	none
CCOc1ccc2nc(NC(=O)CSc3nc4c(c(=O)n(C)c(=O)n4C)n3C(C)C)sc2c1	TWEAK Fn14 block 53, TROY NFkB inh 50
Cc1ccc2nc(-c3ccc(NC(=O)C(C)Sc4nncs4)cc3)sc2c1 (centres undefined)	TWEAK Fn14 block 89, TROY NFkB inh 73
OCCC1CN(Cc2cc(F)ccc2-n2cccn2)CCN1C1CCCC1 (centres undefined)	TWEAK Fn14 block 91
CS(=O)(=O)c1ccc2nc(NC(=O)c3ccco3)sc2c1	none
COc1cc2c(cc1OC)CN(c1ccc(C(F)(F)F)cn1)CC2	TWEAK Fn14 block 50.9
CSc1nc2ccc(Cl)cc2[nH]1	none
O=C(N/N=C/c1ccc(O)cc1O)c1ccc(NC(=O)C2CCCCC2)cc1	Peg3 promoter 62
COc1ccccc1OCCn1cc(C(=O)O)c2ccccc21	TWEAK Fn14 block 63
Cc1ccc(C(=O)N/N=C(/CC(=O)c2cccs2)C(F)(F)F)cc1	TROY NFkB inh 52.8
Cc1ccc(N(CC(=O)NC2CC3CCC2C3)S(C)(=O)=O)cc1C (centres undefined)	none
COC(=O)C1=C(C)N(Cc2ccccc2)C(=NCc2ccccc2)N[C@H]1c1cccc(F)c1	Peg3 promoter 101
Cc1cc(-c2nnc(SCC(=O)Nc3ccccc3C(F)(F)F)o2)c(C)n1-c1ccccc1	TWEAK Fn14 block 91.6, TROY NFkB inh 69.7
Cc1ccc(C(=O)NC(Cc2ccc(C(C)(C)C)cc2)C(=O)O)cc1 (centres undefined)	none
COC(=O)c1cc(C(=O)OCC(=O)NC2CCCCCCC2)cc([N+](=O)[O-])c1	none
CCCn1c(C)cc(C(=O)COC(=O)c2nccnc2N)c1C	TWEAK Fn14 block 72, TROY NFkB inh 56
COc1cc(OC)c(CN2CCN(c3ccc(F)cc3)CC2)cc1Br	none
CN(C)S(=O)(=O)c1cc(NC(=O)CN2CCNC(=O)C2)ccc1Cl	none
O=S(=O)(Nc1c(O)ccc2ccccc12)c1ccc(F)cc1	TROY NFkB inh 54
COc1ccccc1-c1oc2ccccc2c1C#CC1(N)CCCCC1	Peg3 promoter 71.6
O=C(O)c1ccc(/C=N/NC(=O)c2cc3c(ccc4ccccc43)o2)cc1	TROY NFkB inh 63.2
Cc1ccc(Cl)cc1S(=O)(=O)N1CCC(C(=O)NC2CCN(Cc3ccccc3)CC2)CC1	TWEAK Fn14 block 52
O=C(N/N=C/c1cccnc1)c1ccccc1NS(=O)(=O)c1cccs1	none
COc1ccc(NC(=O)c2cc(S(=O)(=O)N3CCOCC3)cn2C)cc1Cl	none
CN1C(=O)N(C)c2ccc(Br)c3cccc1c23	TROY NFkB inh 65
COc1ccc(/C(CC2(O)C(=O)Nc3ccccc32)=N\O)cc1 (centres undefined)	none
CCOC(=O)C1(CCCc2ccccc2)CCN(Cc2nccn2CC)CC1	none
Cc1ccc(-n2c(C)cc(C(=O)COc3cccnc3[N+](=O)[O-])c2C)cc1	TWEAK Fn14 block 62.7, HIF-2a block 58.6
O=C(COC(=O)c1n[nH]c2ccccc12)c1cc(F)ccc1F	none
